Holding throughout (experiment): NCI-60 one-dose screen, 48 h (100 = growth as untreated, 0 = no growth, -100 = all killed)
Holding throughout (conditions): 10 µM unless noted

The test system of test [1] is NCI-H23 lung.
Test [2] concerns NCI-H226 lung.
The test system of test [3] is NCI-H322M lung.
Test [4] concerns HOP-62 NSCLC.
Test [5] has as its system NCI-H460 lung.
The test system of test [6] is NCI-H522 lung.
Test [7] deals with A549/ATCC NSCLC.
In test [8] the test system is 786-0 renal.
The test system of test [9] is COLO 205 colon.
Test [10] deals with DU-145 prostate.
The subject of test [11] is K-562 leukemia.
The subject of test [12] is MALME-3M melanoma.
Test [13] concerns MDA-MB-231 breast.
Test [14] deals with RXF 393 renal.
The subject of test [15] is SF-268 CNS.
The subject of test [16] is SF-539 CNS.
The subject of test [17] is UACC-257 melanoma.
For test [18], the system named is M14 melanoma.
Test [19] relates to HOP-92 NSCLC.

About 83,000 compounds went through this panel and 20% of them were active in at least one assay; those are over-represented in the sample as a whole.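 Note: values are percent growth. 100 is the growth of untreated cells, values between 100 and 0 indicate rising inhibition; between -100 and 0 indicates cell death.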 A number with no mark means an inactive call. The source made the active and inactive calls. Rule for the calls: active = growth percent below 10; inactive = the rest.

Consider `C#CC[C@@H]1C[C@]2(C)[C@H]3CC[C@@H]4[C@H]5C(C(=C)C)CC[C@]5(C(=O)NCCCCCCCCN)CC[C@@]4(C)[C@]3(C)CC[C@H]2C(C)(C)[C@H]1OC(C)=O` (stereo partly specified), for which the growth in test [1] is 97.3%; in test [2] it was 95.6%; in test [3], 101%; in test [4], 103%; in test [5], 16.3%; in test [6] it was 88.1%. The growth in test [7] is 93.3%; in test [8], 85.1%; in test [9] it was 86%; in test [10], 75.3%; in [11], -41.8% (active); in [12], 111%. For the same compound, the growth in [13] is 67.9%; in test [14], 71.5%; in [15], 91.2%; in test [16] it was 88.3%; in test [17], 119%; in test [18], 102%.
Regarding `C=CC[C@]1(O)CC[C@H]2[C@@H]3CCc4cc(O)ccc4[C@H]3CC[C@@]21C`, the growth in test [1] is 112%; in [2], 98.9%; in [3], 97%; in test [4], 104%; in test [5] it was 97.8%; in [6] it was 63.9%. The growth in [7] is 91.3%; in test [8], 95.8%; in test [9], 104%; in [10] it was 102%; in [11], 56%; in [12] it was 93.3%. For the same compound, the growth was 99.6% in test [13]; 102% in [14]; 97.1% in test [15]; 105% in test [16]; 102% in test [17]; 94.3% in test [18].
Regarding `CC1=C(C(=O)Nc2ccc(F)cc2)C(c2ccccc2)C2=C(CC(C)(C)CC2=O)N1` (stereo unspecified), the growth was 72.2% in test [1]; 84.9% in [2]; 95.9% in test [3]; 96.1% in test [4]; 73% in test [5]; 53.4% in [6]. Further, the growth in test [7] is 76.7%; in [8], 84.6%; in [9], 99.2%; in [10], 95.2%; in [11], 56%; in [12], 89.8%. In addition, the growth was 70% in [13]; 96.4% in [14]; 82.6% in [15]; 79.5% in [16]; 83.6% in [17]; 82.6% in [18].
With `Fc1cc(-c2nnc3sc(-c4ccc(Cl)cc4)nn23)c(Cl)cc1Cl`, the growth is 91.6% in test [1]; 93.2% in test [2]; 82.3% in test [3]; 116% in test [4]; 103% in test [5]; 82.8% in [6]. In addition, the growth is 93.8% in test [7]; 95.3% in [8]; 106% in test [9]; 107% in test [10]; 116% in test [11]; 62% in [12]. Moreover, the growth is 88.3% in [13]; 97.4% in test [14]; 98% in [15]; 107% in [16]; 103% in test [17]; 102% in test [18].
For `NCCCOc1cc2ccccc2cc1C(=O)NCCCOc1cc2ccccc2cc1C(=O)Nc1ccc(Cl)cc1O`, the growth is -67.6% (active) in test [1]; -85.8% (active) in [2]; -51.9% (active) in [3]; -100% (active) in test [4]; -72.3% (active) in test [5]; -65.1% (active) in test [6]. Besides, the growth in [7] was -75.2% (active); in test [8] it was -82.4% (active); in test [9], -54.1% (active); in test [10] it was -21.3% (active); in test [12], -82.5% (active); in test [13], -87.9% (active). The growth in [14] is -96.5% (active); in [15], -27.8% (active); in test [16], -93.7% (active); in test [17], -69.2% (active); in test [18], -74.6% (active).
`COC(=O)C(CCC(=O)CCl)N1C(=O)c2ccccc2C1=O` (stereo unspecified): the growth is 79.1% in test [1]; 70.1% in test [2]; 91.7% in test [3]; 90.1% in test [5]; 49.7% in test [19]; -15.1% (active) in test [6]. Moreover, the growth in test [7] was 104%; in test [8] it was 60.3%; in [9] it was 87.8%; in test [10], 87.6%; in [11], 28.6%; in test [12], 42.2%. The growth was 84.6% in test [13]; 25.8% in test [14]; 56.5% in test [15]; 64.9% in [16]; 69.7% in [17]; 39.9% in test [18].
With `COc1ccc(-c2[nH]nc(N)c2-c2cc(OC)c(OC)c(OC)c2)cc1`, the growth in [1] was 17.4%; in test [2], 68.3%; in test [3], 7.95% (active); in [5] it was 7.6% (active); in [19], 31.3%; in test [6], -32% (active). Moreover, the growth in test [7] is 19.3%; in test [8] it was 24%; in test [9], -61.6% (active); in [10], 2.62% (active); in [11], -15.6% (active); in test [12] it was 25.8%. Moreover, the growth in test [13] is -10.6% (active); in [14], 20%; in [15], 15.1%; in [16] it was -13.1% (active); in test [17], 58.1%; in test [18] it was -5.11% (active).
Regarding `O=S(=O)(NCC[C@@H]1C[C@H]1c1ccc2ccccc2c1)c1ccc(C(F)(F)F)cc1`, the growth in [1] is 84.9%; in test [2], 86.1%; in test [3], 100%; in test [5], 96.1%; in test [19], 91.4%; in [6], 83.8%. Besides, the growth in test [7] is 85.3%; in [8], 96.3%; in [9], 105%; in test [10], 96.6%; in test [11] it was 89.2%; in [12], 88.5%. The growth in [13] was 94.6%; in test [14], 109%; in test [15], 89.3%; in test [16] it was 99.9%; in test [17], 100%; in [18], 96.2%.
In the case of `COc1cc(NC(C)CCCN)c2ncccc2c1Sc1ccc(Cl)cc1` (stereo unspecified), the growth is 86% in [1]; 76.1% in [2]; 77% in test [3]; 10.1% in test [5]; 15.2% in test [19]; 75.4% in test [6]. In addition, the growth was 59.1% in test [7]; 63.7% in test [8]; -77.4% (active) in test [9]; 76.3% in test [10]; -33.2% (active) in test [11]; 82.4% in test [12]. The growth was 36% in [13]; 57.9% in test [14]; 70.5% in test [15]; 75.9% in [16]; 65.1% in test [17]; 27.5% in test [18].

(Values after PubChem BioAssay (NCI).)
